# High-throughput results (PubChem BioAssay)
# Shown are actives, neighbours in structure and some others; about 3.2% of the full set was active somewhere.
# p53 reactivator – mutant p53 re-activation in reporter cells | H1299 p53-A138V BP100-luciferase reporter, luminescence, 24 h | Potency, µM (highest dose often 92.2 µM), most hits filed as activators | 320,000 tested, 0.063% active; note: nearly all actives have a fitted effect of over 45% in size
#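 p53-null H1299 cells stably carrying temperature-sensitive p53-A138V and a BP100-luciferase reporter were pinned with compounds (4-point, 1:5 series) and held 24 hrs at 37 deg C. Luminescence was read 10 min after detection reagent.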
# BRCA1 expr act – activators of BRCA1 expression. MCF7-BRCA1-FFLuc reporter, luminescence, 48 h; response scale: scaled: vehicle 0%, 10 µM genistein 100%. Potency, µM (doses to about 46.1 µM), hits mostly activators. 380,000 tested, 1.1% active; note: nearly all actives have a fitted effect of over 80% in size
#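 Using MCF7 cells harboring a BRCA1 firefly luciferase reporter, plated 2 h before compound pinning, the screen measured luminescence after 48 h incubation. Responses were normalized to DMSO and 10 microM genistein, then fitted for concentration-effect.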
# A549 tox – A549 cytotoxicity, counter-screen for Nrf2 inhibitors | A549 ARE-Fluc cells, CellTiter-Fluor viability, 18-24 h | Potency, µM (doses to about 46 µM), most hits filed as inhibitors | 390,000 tested, 0.16% active | AID 504648
#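 Cytotoxicity counterscreen: CellTiter-Fluor fluorescence was measured in A549 ARE_Fluc cells after 18-24 h of compound exposure in a concentration series. The subsequent BugLite luminescent read reports ARE-luciferase activity.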
# Nrf2 inh – inhibitors of Nrf2 signaling. A549 ARE-Fluc reporter, luciferase luminescence, 18-24 h. Potency, µM (doses to about 46 µM), hits mostly inhibitors. 360,000 tested, 2.1% active. AID 504444; note: nearly all actives have a fitted effect of over 60% in size
#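 Nrf2 function is reported as luminescence of an ARE-controlled luciferase in A549 cells. Compounds were tested at several concentrations, and a CellTiter-Fluor read on the same wells flagged cytotoxicity.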
# IL-2 act – activators of IL-2 | IL-2 activation reporter assay, cell-based qHTS; stimulated with anti-CD3/CD4/CD28 beads; in transgenic mouse T cells | activation, % (series mostly up to about 46 µM) | 360,000 tested, 0.065% active | AID 652025; in the data active = activation above about 50%; inconclusive = mostly about 30% to 49%
#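 EGFP and DsRed fluorescence is measured by plate cytometry in unstimulated transgenic mouse T cells exposed to compound for 60 minutes, then stimulated 18 hours at 37 degrees C with anti-CD3/anti-CD4 beads plus anti-CD28.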
# Nrf2 activator – activates Nrf2 signaling. AREc32 ARE-luciferase reporter (MCF7-derived line), luminescence, 24 h. Potency, µM (doses to about 46.1 µM), actives largely listed as activators. 410,000 tested, 0.31% active. AID 624171; note: nearly all actives have a fitted effect of over 65% in size
#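 ARE-driven firefly luciferase activity in AREc32 cells measured after a 24 hr compound exposure at 37 deg C, using Steady-Glo reagent and a 30 min room-temperature hold.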
# Numbers stand for hits; – = inactive; ? = inconclusive; · = not tested or not shown; [ ] = another dose, or the depositor's remark. Unless noted, calls come from the whole dose curve; as a rule, active = well fitted curve in the direction sought with a large enough effect; inconclusive = small, poorly fitted or top-dose-only effect, or another doubt; inactive = no such curve, though single readings can be large; an effect the other way counts as inactive or inconclusive.
SMILES,p53 reactivator,BRCA1 expr act,A549 tox,Nrf2 inh,IL-2 act,Nrf2 activator
CCCOC(=O)/C(=C\C=C\c1ccco1)NC(=O)c1ccccc1,?,–,–,?,–,13µM
Cc1ccc2oc3nc(C)c(C(=O)O)cc3c(=O)c2c1,–,2.8µM,–,?,–,–
CCCNC(=O)/C=C/c1ccc(C(C)C)cc1,?,12.6µM,–,–,–,–
O=C(c1cc(Cl)ccc1Cl)N1CCN(c2ccccn2)CC1,–,–,–,–,–,–
CC(C)(C)OC(=O)N1CCC(c2c(C(=O)N3CCN(c4ccccc4)CC3)cnn2-c2ccccc2)CC1,·,·,–,–,·,–
COc1ccc(/C=N/N=C2/SCC(=O)N2Cc2ccccc2)cc1,–,5.6µM,–,?,–,–
Cc1ccc(SC(C)C(=O)Nc2cccnc2)cc1 (stereo unspecified),–,–,–,–,–,–
Cc1cc(NCCOCCO)n2ncc(-c3ccc(Cl)cc3)c2n1,39.8µM,–,–,?,–,–
COC(=O)c1c[nH]c2c1-c1cc(C(=O)OCc3ccccc3)n(S(=O)(=O)c3ccc(C)cc3)c1C(=O)C2=O,·,–,4.1µM,4.1µM,–,–
CC(C)c1ccc(N2C=Nc3ccc(C(C)C)cc3C2)cc1,–,–,?,?,–,–
O=C(Cc1ccc(Cl)cc1)Nc1ccc(N2CCN(C(=O)c3ccco3)CC2)cc1,–,–,–,–,–,–
Cc1sc(NC(=O)c2ccc(OCC(C)C)cc2)c(C(N)=O)c1-c1ccc(Cl)cc1Cl,–,–,–,18.4µM,–,–
COc1ccc(-n2c3c(c(=O)[nH]c2=O)C(C(F)(F)F)(C(F)(F)F)N=C(CC(C)C)N3)cc1,–,–,–,?,–,–
COc1cccc(CN(C)C(=O)CNC(=O)c2cccs2)c1OC,–,–,–,–,–,–
CCN(CC)S(=O)(=O)c1ccc(OC)c(NC(=O)C2CC(=O)N(c3ccc4c(c3)OCCO4)C2)c1 (stereo unspecified),–,–,–,?,–,–
O=C(c1cccc(F)c1)N1CCN(c2cc(N3CCCCC3)c(F)cc2[N+](=O)[O-])CC1,–,–,?,20.6µM,–,–
CC(=O)c1ccc(NC(=O)Nc2ccc3c(c2)nc(C)n3C)cc1,–,3.55µM,–,?,–,–
O=C(/C=C/c1cccc2ccccc12)N1CCOCC1,–,10µM,–,–,–,–
Cc1cccc(C)c1N1C(=O)c2ccccc2NC(=O)C1C(=O)NCCc1ccccc1F (stereo unspecified),·,·,·,·,–,·
O=[N+]([O-])c1cccc(-c2nnc(-c3ccccc3F)o2)c1,–,?,–,?,–,13µM
Cc1ccccc1NC(=O)Cn1c(=O)n(Cc2ccc3c(c2)OCO3)c(=O)c2oc3ccccc3c21,·,·,–,–,·,–
CC(=O)c1ccc(NC(=O)CSc2nnc3ccc(-c4ccc(Br)cc4)nn23)cc1,·,·,–,·,·,–
COc1ccc(CCC(=O)Nc2cccc(S(=O)(=O)N3CCCCCC3)c2)cc1,–,–,–,20.6µM,–,–
Cc1ccc(NC(=O)/C=C/c2ccc(Cl)cc2)nc1,–,?,–,?,–,–
CC(C)(C)c1ccc(C(=O)CCCSC2=C(C#N)C(c3ccco3)C3=C(CCCC3=O)N2)cc1 (stereo unspecified),–,–,20.6µM,20.6µM,–,–
SMILES,p53 reactivator,BRCA1 expr act,A549 tox,Nrf2 inh,IL-2 act,Nrf2 activator
O=C(/C=C/c1ccccc1[N+](=O)[O-])N1CCc2ccccc2C1,·,–,–,–,–,8.9µM
Cc1nn(C)c(C)c1CN(C)C(=O)c1cc2n(n1)C(C(F)(F)F)CC(c1cccs1)N2 (stereo unspecified),–,–,–,13µM,–,–
CCOC(=O)N1CCC(NC(=O)CSCc2nc(-c3ccc(OCC)cc3)oc2C)CC1,–,–,–,–,–,–
Cc1ccc(NC(=O)c2cnc(SCC(=O)N3CCOCC3)n(C)c2=O)cc1,·,·,–,·,·,–
CCCCn1c2c(c(=N)c3ccccc31)CCC2,–,–,–,–,–,–
NCCCCCc1nnc(SCc2ccccc2Cl)o1,–,–,?,13µM,–,–
Fc1ccc(NC(=S)Nc2ccc(Br)cc2)cc1,?,–,?,18.4µM,–,–
